From the supplement of paper PMC3334620
Whole data set: some 33,000 sequences, median “E-score (-0.5 to 0.5)” near -0.053, cut for the highest 2% near 0.37. For the sample, the highest values were picked, then their nearest neighbours and some sequences at random.

Target: Hap1 (UniProt P0CE41)
Test: PBM E-score (8-mer binding enrichment) (E-score (-0.5 to 0.5)); higher = stronger / more preferred TF binding
Settings: protein concentration: 200 nM; construct: GST-DNA-binding domain
In short: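 Full-length yeast transcription factors or their DNA-binding domains, GST-tagged and expressed with PURExpress, were applied at about 100-200 nM to universal all-10-mer Agilent arrays. These arrays had been made double-stranded by primer extension on fresh or once-stripped slides. Detection used fluorescent anti-GST, normalisation used masliner, and E-scores for ungapped eight-base words pooled with reverse complements came from the Universal PBM Analysis Suite.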

UniProt P0CE41, sequence (P0CE41 whole entry): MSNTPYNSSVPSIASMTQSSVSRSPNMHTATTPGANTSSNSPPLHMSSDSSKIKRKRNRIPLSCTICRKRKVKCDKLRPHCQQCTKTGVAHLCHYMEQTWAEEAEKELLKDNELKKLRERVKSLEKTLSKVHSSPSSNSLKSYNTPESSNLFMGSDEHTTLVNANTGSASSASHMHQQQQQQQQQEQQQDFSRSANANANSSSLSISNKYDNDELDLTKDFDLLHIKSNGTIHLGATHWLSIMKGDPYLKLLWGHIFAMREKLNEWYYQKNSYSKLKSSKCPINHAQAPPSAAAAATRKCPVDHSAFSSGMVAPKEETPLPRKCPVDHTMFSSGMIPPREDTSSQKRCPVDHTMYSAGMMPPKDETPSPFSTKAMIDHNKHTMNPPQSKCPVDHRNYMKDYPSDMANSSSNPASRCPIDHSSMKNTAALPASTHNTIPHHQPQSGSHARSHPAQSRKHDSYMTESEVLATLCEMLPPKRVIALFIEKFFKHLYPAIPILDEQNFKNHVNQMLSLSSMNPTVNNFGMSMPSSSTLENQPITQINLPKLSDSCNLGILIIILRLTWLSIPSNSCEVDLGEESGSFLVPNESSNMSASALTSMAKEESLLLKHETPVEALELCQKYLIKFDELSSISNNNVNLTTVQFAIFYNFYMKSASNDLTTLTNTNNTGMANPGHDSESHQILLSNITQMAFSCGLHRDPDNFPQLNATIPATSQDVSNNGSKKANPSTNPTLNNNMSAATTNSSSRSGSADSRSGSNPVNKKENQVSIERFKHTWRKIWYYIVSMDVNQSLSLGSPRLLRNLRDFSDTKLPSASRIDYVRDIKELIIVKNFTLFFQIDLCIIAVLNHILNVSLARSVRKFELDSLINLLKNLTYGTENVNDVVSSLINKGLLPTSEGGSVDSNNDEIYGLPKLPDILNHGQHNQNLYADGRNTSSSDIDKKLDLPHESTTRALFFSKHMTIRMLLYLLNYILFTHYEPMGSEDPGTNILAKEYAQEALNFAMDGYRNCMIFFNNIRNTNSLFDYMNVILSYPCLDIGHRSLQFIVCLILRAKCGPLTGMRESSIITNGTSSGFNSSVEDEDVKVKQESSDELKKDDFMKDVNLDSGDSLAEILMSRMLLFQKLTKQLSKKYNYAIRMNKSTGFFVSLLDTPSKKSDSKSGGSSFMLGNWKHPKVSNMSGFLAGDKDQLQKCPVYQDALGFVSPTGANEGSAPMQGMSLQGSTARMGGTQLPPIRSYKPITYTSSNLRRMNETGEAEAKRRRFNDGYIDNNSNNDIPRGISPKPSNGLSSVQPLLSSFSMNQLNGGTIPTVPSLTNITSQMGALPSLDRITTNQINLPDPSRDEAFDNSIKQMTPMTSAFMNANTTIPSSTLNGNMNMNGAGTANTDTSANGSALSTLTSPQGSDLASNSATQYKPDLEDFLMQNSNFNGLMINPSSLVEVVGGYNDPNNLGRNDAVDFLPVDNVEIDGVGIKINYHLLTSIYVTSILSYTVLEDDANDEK

Sequence | PBM E-score
ATCTCTTC | -0.0222
CAATTCGG | 0.267
ACACGGAT | 0.209
AGGCGCCG | 0.0638
AGCGCAGG | 0.00092
CAATCCCG | 0.272
GTCCGGAC | 0.454
ACATCCAT | -0.093
GCCGGAGA | 0.372
CGGAGGTC | 0.261
CTGGTTAC | -0.205
CTAGCGTC | -0.0893
CTCGCCGA | 0.276
CCCCGGAG | 0.393
TCGACCAA | -0.331
CAATCCGA | 0.241
AACAGCTT | -0.106
CCGGTTCA | 0.267
CGATATCG | 0.388
AGTCCGCG | 0.297
TTACGGAA | 0.317
GGGTCGTA | 0.0749
CTTCTAGA | -0.156
GGGAGCAA | 0.0117
TACTGGGA | -0.0481

Sequence | PBM E-score
AATGTCCT | -0.144
CGCGTCAC | -0.174
ATAACGGA | 0.414
GTCTCCGA | 0.332
CCGGGCAA | 0.322
CGCATGGC | 0.184
CCTCGGCA | 0.294
GTACTTCA | 0.032
GTCCGAAA | 0.421
GACCGAGA | 0.382
TACGGAAA | 0.316
CGGCCGGA | 0.436
AGGTATTA | 0.0089
AGCCAGGC | -0.141
CAGTGTTC | -0.0181
GCCACTAC | -0.042
CTCGGACC | 0.375
GATTCGGA | 0.299
ACGGCCCT | -0.0855
AATCCATG | -0.036
ACGCCCGC | 0.183
GCCATACC | 0.0518
ACGGACCG | 0.328
CCGATGCA | 0.242
CGGAGAAC | 0.36

Sequence | PBM E-score
ACGCCCGT | 0.251
CATTCGGA | 0.321
ACCGGGCG | 0.385
GTCGGATA | 0.339
ACGATCCG | 0.302
TGGAGAAA | -0.0481
CATATCGA | 0.0363
ACAATCAT | -0.0714
GCGACGGA | 0.258
ACATCCTG | -0.0661
ACCGAAAC | 0.323
ACTGAAGG | -0.129
ATAAGAAG | 0.0696
GATATGCA | 0.0359
ACTCCCAT | -0.176
AACTCCGG | 0.481
GTTGCAAA | -0.0687
ACTATCGA | -0.0147
GCCCAAGA | -0.22
AGTCCGAC | 0.36
AAAACCGC | 0.109
CGGACGGC | 0.327
CACACCGG | 0.288
AGCTCCGC | 0.306
CCACTGGG | -0.145

Sequence | PBM E-score
CCGAAATA | 0.351
AACGCCGT | 0.273
ACTCAGGA | -0.123
AAGCAGCT | -0.114
ACTAGGCG | -0.0773
GCCTGGAC | -0.0392
AAGTCCGC | 0.427
AACCGAGG | 0.148
CTTTCTTA | -0.125
CCGGAGTA | 0.435
CGGAGCGC | 0.258
AGACTTAA | -0.18
CGATAAAA | 0.382
GGCGGTAC | 0.0136
CAGGAAAA | -0.0124
ACGAGAAA | -0.00338
GGCGAAAC | 0.194
CGTCCAAA | 0.0813
GTACGGTA | 0.0448
AAAATCCC | 0.0176
ACGGCCGC | 0.228
CGGAGATC | 0.411
TAGCATAA | -0.0142
GCCCACTA | -0.137
ATTCGGAG | 0.299

Sequence | PBM E-score
CCCTACTC | -0.0316
ACTGGACA | -0.00994
ATTTTCGC | 0.0139
CCCGACAA | 0.311
AATCCTAC | -0.124
CCCGGGCC | 0.387
CGCCGGAC | 0.409
GGGTCTTA | 0.0728
ACTGGGAG | -0.0791
CAATCCGC | 0.191
ACCGGAAC | 0.403
TAAAGCAA | -0.0198
AGGAGTTC | -0.143
CGCCCGAC | 0.366
ATCCGGAG | 0.424
CCGCCGGC | 0.373
ATTTCCGC | 0.399
AGCCGATA | 0.427
ATCGGACC | 0.4
GATAGTGC | -0.0408
ATCCGTTC | 0.233
CTCCTATA | -0.327
AGGTTGTA | -0.112
GCAAGAGC | -0.151
GGGACGAC | -0.117

Sequence | PBM E-score
GCTTTTAC | 0.14
CGGACGAC | 0.371
CGCCGGCA | 0.349
GCTCGATA | 0.0192
ATATCGCG | 0.314
ACGAGCTA | -0.108
ACAGTGCT | -0.138
AAAGCCGA | 0.426
CGGAAAAA | 0.4
TCCGGTAA | 0.442
GGTCCCCA | 0.0281
TGACCTAA | -0.158
AGTCAGAT | -0.212
AACCCCGT | 0.329
AATCGCCG | 0.395
GAAAAGTA | -0.0758
CACCGATC | 0.22
CTTTCGGC | 0.348
CCGGTATC | 0.433
CAGTCCGG | 0.364
CGGAGCTA | 0.443
CCCGGACA | 0.39
GGGGTTTA | 0.266
GGGATAGA | -0.0284
ACGATACC | 0.179

Sequence | PBM E-score
GAGAGATC | -0.0834
ATATCGCC | 0.414
CCATTCAA | -0.16
ACCAGGAT | 0.0532
CCTCCGGA | 0.418
AAACAGCC | -0.0624
ATCGGGGA | 0.386
GGTGTTAC | 0.0592
GCGAACGA | 0.00245
AGCTCCGG | 0.43
CCCGGGAA | 0.339
AACGCCGA | 0.447
GCCCGGCA | 0.25
CTTTAACC | -0.0789
ATTCTCCC | 0.0268
AGATATCC | 0.192
GCATATCA | 0.0762
CCGGTCCC | 0.323
AGCGCACC | 0.149
ATCGCCGC | 0.286
CTATCCGC | 0.257
CCCGGCCC | 0.341
AACGTCCA | -0.0731
ACCGGTAT | 0.424
